# Measured values as given in the supplement of paper PMC10498489.
# Hit rate of the full screen: of about 2,300 compounds, about 330 (14%) showed activity. Only a sample is shown. A number with no mark means an inactive call.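 How the source made its calls: active = median modified Z-score above 1.96; inactive = 1.96 or below.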
# Tested on: HepG2 Srxn1-GFP reporter cells (+30 nM CDDO-Me)
# Assay: Srxn1-GFP intensity median modified Z-score relative to plate median; higher = stronger NRF2 / oxidative stress reporter activation, active = hit call of the paper
# Conditions: 10 µM; exposure time: 24h
# Procedure, shortened: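 Per-cell cytoplasmic GFP was measured on confocal images of formaldehyde-fixed, Hoechst-stained HepG2 Srxn1-GFP BAC reporter cells, excluding images with fewer than 100 cells. Before this, the cells (20,000 per well, 96-well plates) were co-exposed for 24 h to compound at 10 μM and an NRF2 activator at 30 nM with ≤0.1% DMSO, in three replicate plates. Each value is the median over replicates of the per-plate modified Z-score of GFP intensity. That score was scaled with 1.4826 × median absolute deviation.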
row,Structure (SMILES),Srxn1-GFP intensity median modified Z-score
1,CCC(C)(C)c1ccc(CC(C)CN2C[C@@H](C)O[C@@H](C)C2)cc1 (some centres undefined) [euspeclibcmpd489],1.75
2,CC1CN(c2c(F)c(N)c3c(=O)c(C(=O)O)cn(C4CC4)c3c2F)C[C@H](C)N1 (some centres undefined) [euspeclibcmpd471],-0.142
3,CCCCCC(=O)Cc1cc(O)cc(O)c1C(=O)Oc1cc(CC(=O)CCCCC)c(C(=O)O)c(OC)c1 [euspeclibcmpd1619],-0.366
4,Nc1ccc(S(=O)(=O)O)cc1 [euspeclibcmpd2086],2.19 (active)
5,O=C(Nc1ccc(Br)cc1Cl)c1cc(Cl)ccc1O,0.489
6,CCCCc1c(O)n(-c2ccc(O)cc2)n(-c2ccccc2)c1=O [euspeclibcmpd223],13.1 (active)
7,OC[C@H]1O[C@H](Oc2cc(O)cc(C=Cc3ccc(O)cc3)c2)[C@H](O)[C@@H](O)[C@@H]1O [euspeclibcmpd1401],-0.514
8,NC(=O)CCC(N)C(=O)O (centres undefined) [euspeclibcmpd1404],-0.533
9,O=c1[nH]c(=O)n(C2C[C@H](O)[C@@H](CO)O2)cc1C(F)(F)F (some centres undefined) [euspeclibcmpd660],2.21 (active)
10,COc1ccc(C(=O)/C=C/c2ccccc2)cc1 [euspeclibcmpd1565],26.7 (active)
11,COC(=O)c1c(C)cc(OC(=O)c2c(C)cc(O)c(C=O)c2O)c(C)c1O [euspeclibcmpd1556],12.5 (active)
12,Oc1ccc2c(c1)OCC1(O)Cc3cc(O)c(O)cc3C21 (centres undefined) [euspeclibcmpd1416],1.37
13,CCOc1ccc2ccccc2c1C(=O)NC1C(=O)N2C1SC(C)(C)C2C(=O)O (centres undefined) [euspeclibcmpd2391],-0.175
14,CCOc1ccc(S(=O)(=O)O)c2cccnc12 [euspeclibcmpd2064],0.0425
15,CC(C)CCCC(C)C1CCC2C3CC[C@H]4CCCC[C@]4(C)C3CC[C@]12C (some centres undefined) [euspeclibcmpd1324],1.13
16,C=C1CCC(c2cc(O)oc2O)C(=O)CCC2C1CC2(C)C (centres undefined) [euspeclibcmpd1822],-0.357
17,COc1ccc2oc(-c3ccccc3)c(OC)c(=O)c2c1 [euspeclibcmpd1782],1.28
18,CSCCC(NC(=O)[C@H](Cc1c[nH]c2ccccc12)NC(=O)CCNC(=O)OC(C)(C)C)C(=O)N[C@@H](CC(=O)O)C(=O)N[C@@H](Cc1ccccc1)C(N)=O (some centres undefined) [euspeclibcmpd918],-0.345
19,CC=C(C1=CC(=O)C(OC)=CC1=O)c1ccc(O)cc1 [euspeclibcmpd1636],0.385
20,COc1cccc2c(O)c3c(O)c4c(c(O)c3c(O)c12)=C(OC1C[C@H](N)[C@H](O)[C@H](C)O1)C[C@](O)(C(=O)CO)C=4 (some centres undefined) [euspeclibcmpd2291],0.455
21,COc1cccc(-c2cc(=O)c3cc(OC)ccc3o2)c1 [euspeclibcmpd1659],-0.339
22,CCN(CC)C(=O)C1(c2ccccc2)CC1CN (centres undefined) [euspeclibcmpd689],-0.729
23,COc1ccc(/C=C2/COc3ccc(Br)cc3C2=O)cc1O,1.17

row,Structure (SMILES),Srxn1-GFP intensity median modified Z-score
1,N=C(N)NCC1COC2(CCCCC2)O1 (centres undefined) [euspeclibcmpd1929],-0.0176
2,COC(=O)N=c1[nH]c2ccc([S+]([O-])c3ccccc3)cc2[nH]1 (centres undefined) [euspeclibcmpd738],-0.824
3,Cc1ccc(C)c(N2C(=O)c3ccc(C(=O)OCC(=O)N4CCc5ccccc54)cc3C2=O)c1,1.06
4,Cc1onc(-c2ccccc2Cl)c1C(=O)NC1C(=O)N2C1SC(C)(C)C2C(=O)O (centres undefined) [euspeclibcmpd2381],-0.0695
5,Cc1cc(=NS(=O)(=O)c2ccc(N)cc2)[nH]o1 [euspeclibcmpd278],-0.427
6,CO[C@@H]1[C@@H](O[C@@H]2O[C@H](C)[C@@H](O[C@H]3C[C@@](C)(O)[C@H](O)[C@H](C)O3)[C@H](N(C)C)[C@H]2O)[C@@H](CC=O)C[C@@H](C)[C@@H](O[C@H]2CC[C@H](N(C)C)[C@@H](C)O2)/C=C/C=C/C[C@H](C)OC(=O)C[C@H]1O [euspeclibcmpd581],0.0936
7,CC(=O)C1CCC2C3CC=C4C[C@@H](OC(=O)CCC(=O)O)CC[C@]4(C)C3CC[C@]12C (some centres undefined) [euspeclibcmpd854],1.01
8,O=C(O)CCC(=O)Nc1ccc(S(=O)(=O)N=c2[nH]ccs2)cc1 [euspeclibcmpd428],0.358
9,CN[C@H](CC(C)C)C(=O)NC1C(=O)N[C@@H](CC(N)=O)C(=O)N[C@H]2C(=O)Nc3c(O)[nH]c(c(O)[nH]c(=C(O)O)c4cc(O)cc(O)c4c4cc3ccc4O)[C@H](O)c3ccc(c(Cl)c3)Oc3cc2cc(c3O[C@@H]2OC(CO)[C@@H](O)[C@H](O)[C@H]2O[C@H]2C[C@](C)(N)[C@H](O)[C@H](C)O2)Oc2ccc(cc2Cl)[C@H]1O (some centres undefined) [euspeclibcmpd319],0.197
10,NCCCC(N)C(=O)O (centres undefined) [euspeclibcmpd2233],-0.13
11,CC(=O)O[C@@H]1C[C@@]2(C)C(CC[C@@H]2C(C)=O)C2CC=C3CC(=O)CC[C@]3(C)C21 (some centres undefined) [euspeclibcmpd1433],0.0291
12,CC1(C)O[C@@H]2CC3C4CC=C5CC(=O)C=C[C@]5(C)[C@@]4(F)[C@@H](O)C[C@]3(C)[C@]2(C(=O)CO)O1 (some centres undefined) [euspeclibcmpd303],-0.909
13,Cc1ccc(-c2nc(CSc3nc(C)c(C)n3CC3CCCO3)co2)c(C)c1 (centres undefined),1.14
14,CC=C(C1=CC(=O)C=CC1=O)c1ccccc1 [euspeclibcmpd1643],1.51
15,COc1cc(O)c(C(=O)c2ccccc2)cc1O [euspeclibcmpd1987],-0.376
16,C=C(CC)C(=O)c1ccc(OCC(=O)O)c(Cl)c1Cl [euspeclibcmpd119],14 (active)
17,Cc1cc2nc3c(=O)[nH]c(=O)nc-3n(C[C@@H](O)[C@@H](O)[C@@H](O)COP(=O)(O)O)c2cc1C [euspeclibcmpd2323],-0.0697
18,CC(C)=CCc1c2c(c3occ(-c4ccc(O)c(O)c4)c(=O)c3c1O)C=CC(C)(C)O2 [euspeclibcmpd1728],156 (active)
19,NCCCCS(=O)(=O)O,10.1 (active)
20,CCCOc1ccc2[nH]c(=NC(=O)OC)[nH]c2c1 [euspeclibcmpd575],5.09 (active)
21,CC(C)[N+]1(C)C2CC[C@H]1C[C@@H](OC(=O)C(CO)c1ccccc1)C2 (some centres undefined) [euspeclibcmpd162],0.508
22,CC(=O)Oc1cccc(C)c1 [euspeclibcmpd1228],-0.455
23,OC[C@H]1O[C@@H](O[C@H]2[C@H](O)[C@@H](O)[C@@H](O)O[C@@H]2CO)[C@H](O)[C@@H](O)[C@@H]1O [euspeclibcmpd2099],-0.374

row,Structure (SMILES),Srxn1-GFP intensity median modified Z-score
1,CN[C@@H]1C(O)[C@@H](O[C@@H]2[C@@H](O)[C@H](O[C@H]3OC(CN)=CC[C@H]3N)[C@@H](N)C[C@H]2N)OC[C@]1(C)O (some centres undefined) [euspeclibcmpd452],-0.626
2,CCCCOc1ccc(OCCCN2CCOCC2)cc1 [euspeclibcmpd396],2.42 (active)
3,C=C(C)[C@@H]1CC[C@]2(CO)CC[C@]3(C)[C@H](CCC4[C@@]5(C)CC[C@H](O)C(C)(C)C5CC[C@]43C)C12 (some centres undefined) [euspeclibcmpd1538],10.7 (active)
4,COc1cc(OC)c2c(c1Cl)OC1(C(=O)CC(=O)CC1C)C2=O (centres undefined) [euspeclibcmpd1388],-0.00204
5,CCCC(C(N)=O)c1ccccc1 (centres undefined),1.53
6,COc1cc(OC)c2c(=O)c(-c3ccccc3)c(C)oc2c1OC [euspeclibcmpd2303],1.35
7,N=c1ncn([C@@H]2O[C@H](CO)[C@@H](O)[C@H]2O)c(=O)[nH]1 [euspeclibcmpd436],15.1 (active)
8,COc1ccc(C=CC(=O)c2cc(O)ccc2O)cc1 [euspeclibcmpd1400],-0.058
9,C=C1CC[C@H](O)C/C1=C/C=C1\CCC[C@]2(C)C([C@H](C)/C=C/[C@H](C)C(C)C)CC[C@@H]12 (some centres undefined) [euspeclibcmpd112],2.55 (active)
10,CC(C)CCCC(C)C1CCC2C3CC(=O)C4C[C@@H](O)CC[C@]4(C)C3CC[C@]12C (some centres undefined) [euspeclibcmpd2198],-0.502
11,[O-][n+]1cccc(CO)c1 [euspeclibcmpd1263],-0.263
12,CS(=O)(=O)c1ccc(-c2coc(O)c2-c2ccccc2)cc1 [euspeclibcmpd2038],-0.358
13,Cn1c(=O)c2nc[nH]c2n(C)c1=O [euspeclibcmpd290],-0.062
14,Cc1ccc2cccc(OC(=O)c3ccccc3)c2n1,1.25
15,CCC(C)C1NC(=O)C(CCN)NC(=O)C(NC(=O)C(CCN)NC(=O)C(NC(=O)C(CCN)NC(=O)CCCCC(C)C)C(C)O)CCNC(=O)C(C(C)O)NC(=O)C(CCN)NC(=O)C(CCN)NC(=O)C(C(C)CC)NC1=O (centres undefined) [euspeclibcmpd887],0.477
16,CC(=O)O[C@H]1C[C@@H](OC(C)=O)C(C)(C)C2C[C@@H](OC(C)=O)[C@@]3(C)C4=CC(=O)O[C@@H](c5ccoc5)[C@]4(C)CCC3[C@]21C (some centres undefined) [euspeclibcmpd1532],0.0053
17,CO[C@H]1/C=C/O[C@@]2(C)Oc3c(C)c(O)c4c(O)c(c5c(nc6cc(C)ccn65)c4c3C2=O)NC(=O)/C(C)=C\C=C\C(C)[C@H](O)[C@@H](C)C(O)[C@@H](C)[C@H](OC(C)=O)[C@@H]1C (some centres undefined) [euspeclibcmpd745],-0.528
18,Oc1cccc(O)c1 [euspeclibcmpd262],13.8 (active)
19,CC1=CC(=O)C2C(C)(C)CCC[C@]2(C)[C@@]1(O)CCc1ccoc1 (some centres undefined) [euspeclibcmpd1719],17.2 (active)
20,CC=C(C(=CC)c1ccc(O)cc1)c1ccc(O)cc1 [euspeclibcmpd91],13.6 (active)
21,Cc1cc(C(C)(C)C)c(O)c(C)c1CC1=NCCN1 [euspeclibcmpd222],0.261
22,Cc1cccc(C(=O)O)c1O [euspeclibcmpd1013],-0.315
23,NC(COP(=O)(O)O)C(=O)O (centres undefined) [euspeclibcmpd1153],-0.195
